# The supplement of paper PMC6555819
# Assays:
# Experiment in all cases: PBM binding z-score (relative to random genomic background probes); higher = stronger binding; sequences stand for … in GC…GCGATTGACAGCGTAGAATGAAGG
# [1] = tested on: RARb homodimer (NR concentration 270 nM)
# Outline: (§1)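 Binding z-scores were set against random background probes. The data came from custom Agilent 4×180K protein-binding microarrays carrying double-stranded probes with 34-nt variable regions, incubated 1 h with ligand-free nuclear receptor dimers. Partner-specific antibodies detected binding, and scanned fluorescence was regression-normalized.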
# [2] = tested on: RARg:RXRa (NR concentration 270 nM, RXRa partner concentration 90 nM)
# Outline: as §1
# [3] = tested on: RARg homodimer (NR concentration 270 nM)
# Outline: as §1
# [4] = tested on: RXRa DBDmut IVT, anti-RXR (DBD mutation: RXRa K156A/R161A, NR concentration 90 nM)
# Outline: as §1
# [5] = tested on: RXRa homodimer (NR concentration 180 nM)
# Outline: as §1
# [6] = tested on: THRa:RXRa (NR concentration 90 nM, RXRa partner concentration 90 nM)
# Outline: as §1
# [7] = tested on: THRa homodimer (NR concentration 90 nM)
# Outline: as §1
# [8] = tested on: VDR:RXRa (NR concentration 270 nM, RXRa partner concentration 90 nM)
# Outline: as §1
# [9] = tested on: VDR homodimer (NR concentration 270 nM)
# Outline: as §1
Sequence,PBM binding z-score [1],PBM binding z-score [2],PBM binding z-score [3],PBM binding z-score [4],PBM binding z-score [5],PBM binding z-score [6],PBM binding z-score [7],PBM binding z-score [8],PBM binding z-score [9]
GCTAGCAGGCCATTTTGGTCACTCAATGACGGGC,0.0226,-0.296,0.212,-0.337,-0.426,-0.234,-0.974,-0.816,-0.748
GGAACGAGGGCATTCGAGTTGATGGCATGGCGAT,0.552,1.05,1.17,3.15,0.655,2.96,-0.631,3.36,3.46
CCGACTGAGGCAGAAAGGTTACCATACCATCCGG,2.04,1.26,0.925,-0.0333,1.87,1.06,-0.0968,0.732,-0.0311
GCTTGTAGATCAGGGTTAAGAAAGACTAAGCTAA,0.053,0.416,0.152,0.053,0.823,0.939,-0.435,0.179,0.148
CGAACGGGGGCATGAGTTGATAGCAAATGCCGAT,1.89,3.42,3.74,3.24,2.51,3.04,1.25,3.88,3.69
GTACCTAGGTGAATAGGTCGTTGATGAGTAGGCG,1.12,1.85,0.79,-0.37,1.24,1.08,-0.182,0.549,0.0472
CCTCGGAGGACAACAGGAGGTCAGAGCAGCCAGA,3.68,3.56,3.45,-0.0172,2.05,2.86,1.04,1.94,1.14
TCATATAGGTAAACTGGTGAAAGTCCGTAAGTTA,0.366,0.0786,-0.0648,1.19,0.361,0.34,0.281,0.597,0.358
CCACACAGGTGAGAAGGTAACTCAGCCTCGATTA,0.713,0.766,0.648,0.395,0.675,0.428,0.324,0.0106,-0.221
ATACCAAGGTGATCGTGTGGTCGTTGATACTAAC,0.584,0.298,0.273,0.0966,0.296,0.959,0.536,0.0148,0.0513
TAGCCTAGGTCATGGGCCCGTATACCACGCGAAC,2.95,4.3,4.56,-0.133,3.53,3.13,1.76,2.07,0.701
CGTCAAAGTTCAAGGTATCGTAACAGAAAGCAGC,3.49,4.96,5.95,4.18,3.95,1.94,-0.0941,3.74,3.17
CGTCCAAGGTCAGAGAGGTCAGTTAATGCCGAGT,5.24,6.43,7.24,3.83,5.63,4.39,2.8,7.74,6.29
CAGAGTAGGTTATGGGGCATTCAGGCAACGGTGA,1.24,0.814,0.945,-0.321,0.947,0.691,0.428,0.214,0.315
CCTACTGGGACAAAAAGGTCATTGATGCCGATAA,4.37,4.68,4.48,1.21,5.22,3.31,0.878,4.78,3.69
CCTTAAGGGTCACTGACAGGTTATAGCATTTGGA,4.71,7.23,6.91,3.42,6.82,3.85,0.468,5,2.04
CCTTACGGGTCACAAGGTTATAGCACGACGAGCG,3.71,5.7,4.75,1.18,6.05,3.26,0.935,4.37,1.54
TCTTGTAGATCAAGCAGGTTAAGGAAGCCTGAGT,0.203,0.0317,-0.28,0.415,0.299,0.262,-0.359,-0.0838,0.166
AGAATGAGGTTACGAAAGATCAGGGAAACGCTTG,0.671,2.26,1.68,1.11,2.73,2.89,0.487,1.52,0.194
TCGAGTAGATTAGTCGGGGCATTCAGCCAACATA,-0.464,-0.658,-0.665,0.38,-0.393,-0.269,-0.485,-0.0689,-0.548
CCTACTGGGCCACGAAAGGTCATTTATTCAGTGA,4.32,4.41,4.2,0.751,4.96,3.5,0.944,4.27,2.76
TCATGTAGGTAAATGCTAGGTGAAAGTCCGATCT,0.541,0.226,0.15,1.26,0.398,1.28,0.741,0.587,0.319
TCTATTAGTTCATTAGGGCAACCGAAACAGCGGA,2.52,2.4,2.37,3.46,1.12,1.45,0.899,2.2,3
CCAGACAGGTGAGAAGGTAACTAAGCCTCGATTA,0.66,0.524,0.586,-0.275,0.277,0.221,-0.101,-0.0342,-0.0907
CGAACTAGGTCAGGGACAGTGAATCTCCGCACGC,2.17,2.92,3.51,0.647,1.47,2.23,1.07,0.457,-0.0543
GCAGACATGTGAAACGCAGGTAACTCAGGGTGGC,-0.931,-0.194,-0.391,-0.691,-0.0899,0.4,-0.871,-0.478,-1.27
